Test results from PubChem BioAssay (NCATS).
Records with an inconclusive call do not appear. Calls of active or inactive are those of the source. Unless noted, calls come from the whole dose curve; as a rule, active = well fitted curve in the direction sought with a large enough effect; inconclusive = small, poorly fitted or top-dose-only effect, or another doubt; inactive = no such curve, though single readings can be large; an effect the other way counts as inactive or inconclusive.

How the values were obtained:
[1] = target: Rap guanine nucleotide exchange factor 3 (Homo sapiens) (UniProt O95398); assay: Confirmatory qHTS for antagonist of cAMP-regulated guanine nucleotide exchange factor 3 (EPAC1) (AID 1645880);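 note: plate controls were DMSO only for no effect and full effect of the ATA control for full effect; nearly all actives have a fitted effect of over 55% in size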
Sequence of Rap guanine nucleotide exchange factor 3 (Homo sapiens) (O95398 whole entry, looked up): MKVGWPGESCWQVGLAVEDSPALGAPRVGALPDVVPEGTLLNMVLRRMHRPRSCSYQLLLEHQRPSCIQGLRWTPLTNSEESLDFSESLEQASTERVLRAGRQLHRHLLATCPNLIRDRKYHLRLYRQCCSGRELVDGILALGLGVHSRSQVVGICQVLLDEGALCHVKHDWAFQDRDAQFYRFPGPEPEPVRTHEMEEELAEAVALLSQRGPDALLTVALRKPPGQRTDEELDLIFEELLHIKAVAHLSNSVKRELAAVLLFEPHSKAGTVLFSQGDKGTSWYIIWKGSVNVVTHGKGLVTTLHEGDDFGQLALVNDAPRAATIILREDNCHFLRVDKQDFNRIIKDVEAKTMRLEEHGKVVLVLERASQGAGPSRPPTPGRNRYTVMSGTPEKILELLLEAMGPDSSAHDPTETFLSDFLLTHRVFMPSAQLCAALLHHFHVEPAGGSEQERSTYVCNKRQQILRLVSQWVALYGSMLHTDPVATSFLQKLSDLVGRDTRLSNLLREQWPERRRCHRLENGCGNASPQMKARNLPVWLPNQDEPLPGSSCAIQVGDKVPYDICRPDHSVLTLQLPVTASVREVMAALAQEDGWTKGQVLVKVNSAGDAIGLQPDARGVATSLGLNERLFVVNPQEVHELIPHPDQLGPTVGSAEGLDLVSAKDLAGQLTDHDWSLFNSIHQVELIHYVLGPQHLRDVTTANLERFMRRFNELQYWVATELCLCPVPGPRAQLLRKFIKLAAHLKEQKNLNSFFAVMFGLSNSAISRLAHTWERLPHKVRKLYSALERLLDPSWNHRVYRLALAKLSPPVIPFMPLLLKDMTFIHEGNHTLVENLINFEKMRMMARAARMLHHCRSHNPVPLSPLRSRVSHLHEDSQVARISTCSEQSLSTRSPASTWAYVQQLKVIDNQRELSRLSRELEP
How it was run: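 Nucleotide exchange uses 100 nM EPAC1, 250 nM RAP1B-BODIPY-GDP and 50 uM GDP, with compounds in a concentration-titration series. After 5 min at room temperature, fluorescence (480 nm ex/540 nm em) is read every 5 min for 30 min. Data are normalized to control ATA and DMSO.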

[2] = target: Rap guanine nucleotide exchange factor 3 (Homo sapiens) (UniProt O95398); assay: Confirmatory qHTS for agonist of cAMP-regulated guanine nucleotide exchange factor 3 (EPAC1) (AID 1645881);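 note: EPAC1 catalysed release of BODIPY-GDP from Rap1B seen as fluorescence loss; 100% = effect of cAMP agonist control; nearly all actives have a fitted effect of over 75% in size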
[3] = target: Rap guanine nucleotide exchange factor 4 (Homo sapiens) (UniProt Q8WZA2); assay: Confirmatory qHTS for agonist of cAMP-regulated guanine nucleotide exchange factor 4 (EPAC2) (AID 1645884);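 note: nucleotide exchange releases bodipy-GDP from Rap1 and this lowers its fluorescence; % is set by controls: 0 for no effect and ±100 for the full control effect; nearly all actives have a fitted effect of over 65% in size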
Sequence of Rap guanine nucleotide exchange factor 4 (Homo sapiens) (Q8WZA2 whole entry, looked up): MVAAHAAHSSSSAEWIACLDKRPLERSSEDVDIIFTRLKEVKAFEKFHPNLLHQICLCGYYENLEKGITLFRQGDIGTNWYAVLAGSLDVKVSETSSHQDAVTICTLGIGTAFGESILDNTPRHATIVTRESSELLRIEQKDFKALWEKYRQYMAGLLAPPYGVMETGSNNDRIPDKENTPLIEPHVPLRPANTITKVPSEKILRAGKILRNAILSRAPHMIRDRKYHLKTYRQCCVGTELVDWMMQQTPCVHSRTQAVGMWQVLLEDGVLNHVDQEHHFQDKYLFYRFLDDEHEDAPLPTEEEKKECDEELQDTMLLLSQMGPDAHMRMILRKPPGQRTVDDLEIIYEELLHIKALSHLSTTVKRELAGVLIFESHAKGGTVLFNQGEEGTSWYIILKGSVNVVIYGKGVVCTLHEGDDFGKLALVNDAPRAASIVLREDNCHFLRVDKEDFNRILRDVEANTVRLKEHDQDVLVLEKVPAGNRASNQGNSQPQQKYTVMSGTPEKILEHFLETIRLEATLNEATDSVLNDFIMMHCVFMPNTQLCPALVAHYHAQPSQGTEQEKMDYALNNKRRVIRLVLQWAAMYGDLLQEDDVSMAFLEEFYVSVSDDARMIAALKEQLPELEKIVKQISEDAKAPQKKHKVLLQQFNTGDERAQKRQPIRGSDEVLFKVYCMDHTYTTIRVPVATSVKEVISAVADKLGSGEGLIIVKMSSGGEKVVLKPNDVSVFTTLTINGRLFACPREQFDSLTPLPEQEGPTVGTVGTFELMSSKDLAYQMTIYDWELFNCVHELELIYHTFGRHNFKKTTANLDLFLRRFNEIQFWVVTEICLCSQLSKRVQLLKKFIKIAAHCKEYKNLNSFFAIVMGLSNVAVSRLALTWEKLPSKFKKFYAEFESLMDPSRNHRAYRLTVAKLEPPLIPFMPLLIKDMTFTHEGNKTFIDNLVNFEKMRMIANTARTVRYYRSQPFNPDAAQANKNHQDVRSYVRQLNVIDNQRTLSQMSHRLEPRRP

[4] = target: Rap guanine nucleotide exchange factor 4 (Homo sapiens) (UniProt Q8WZA2); assay: Confirmatory qHTS for antagonist of cAMP-regulated guanine nucleotide exchange factor 4 (EPAC2) (AID 1645885); note: nearly all actives have a fitted effect of over 25% in size
[5] = target: Rap guanine nucleotide exchange factor 3 (Homo sapiens) (UniProt O95398); assay: Counterscreen qHTS for antagonist of cAMP-regulated guanine nucleotide exchange factor 3 (EPAC1) (AID 1645888);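 note: fluorescence loss as bound BODIPY-GDP is released from Rap1B; % of control where 0% means no effect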
How it was run: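 Rap1B-BODIPY-GDP 250 nM + GDP 50 uM; cpds 7-pt, final 9.74 nM–152 uM (activator mode) or from 7.32 nM upwards (inhibitor mode); RT; FI 480/540 nm at 5 and 30 min, then ± cAMP, reread.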

[6] = target: Cytochrome P450 1A2 (Homo sapiens) (UniProt P05177); assay: p450-cyp1a2 (AID 410; calls by dose curve;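 note: -100% = full effect of reference inhibitor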)
How it was run: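 Inhibition was calculated relative to 57 uM furafylline (full inhibition). The reaction used human CYP1A2 at 20nM with Luciferin-ME at its Km, 100uM, driven by an NADPH-regenerating system for 60 min at room temperature.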

[7] = target: Glucocorticoid receptor (Homo sapiens) (UniProt P04150); assay: GR-GFP Redistribution (AID 450;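 active = compounds whose dose series gives a full or clear partial fitted curve of increased nuclear translocation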; note: potency is the fitted concentration of half-maximal effect); conditions: U2OS GR-GFP nuclear translocation, laser cytometry, 2 h
Sequence of Glucocorticoid receptor (Homo sapiens) (P04150 whole entry, looked up, the tested form may be a part): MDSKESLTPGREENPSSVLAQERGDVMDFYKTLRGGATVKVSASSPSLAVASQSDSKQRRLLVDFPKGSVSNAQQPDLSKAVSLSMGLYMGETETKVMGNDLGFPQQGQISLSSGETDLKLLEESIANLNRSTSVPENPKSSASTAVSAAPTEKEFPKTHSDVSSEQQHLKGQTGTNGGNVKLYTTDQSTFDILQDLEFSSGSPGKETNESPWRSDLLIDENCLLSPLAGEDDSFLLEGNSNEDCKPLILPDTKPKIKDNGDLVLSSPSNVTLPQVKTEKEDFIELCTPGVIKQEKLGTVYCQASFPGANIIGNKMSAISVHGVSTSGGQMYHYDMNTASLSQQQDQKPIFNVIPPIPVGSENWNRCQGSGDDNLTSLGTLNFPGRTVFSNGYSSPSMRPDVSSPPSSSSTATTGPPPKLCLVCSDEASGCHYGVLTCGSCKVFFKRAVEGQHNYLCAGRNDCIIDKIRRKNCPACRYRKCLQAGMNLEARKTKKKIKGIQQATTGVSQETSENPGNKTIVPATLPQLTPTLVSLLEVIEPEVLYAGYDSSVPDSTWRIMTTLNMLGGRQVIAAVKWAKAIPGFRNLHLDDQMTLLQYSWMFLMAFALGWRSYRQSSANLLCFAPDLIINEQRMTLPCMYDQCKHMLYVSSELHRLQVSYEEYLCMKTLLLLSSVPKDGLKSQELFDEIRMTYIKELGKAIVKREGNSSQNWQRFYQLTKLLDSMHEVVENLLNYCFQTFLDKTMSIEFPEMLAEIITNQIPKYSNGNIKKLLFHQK

[8] = target: Glucocorticoid receptor (Homo sapiens) (UniProt P04150); assay: GR-EFC Redistribution (AID 451; calls by dose curve; note: potency is the fitted concentration of half-maximal effect); conditions: CHO-K1 GR-EFC translocation, beta-gal luminescence, 2 h
How it was run: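 Translocation of GR-ED fusion to nuclear EA restores b-gal, read by luminescence after 1 h room-temperature detection. Engineered CHO-K1 biosensor cells, 1,000/well, exposed 2 h at 37 C to titrations up to 46 uM final.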

[9] = target: Mitogen-activated protein kinase 10 (Mus musculus) (UniProt Q61831); assay: JNK3 AlphaScreen Assay (AID 530; active = well fitted curve in either direction with a large enough effect, not every such curve was filed as active;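 note: kinase came from lysate of stimulated human HepG2 cells; signal reports phosphorylation of biotinylated GST-cJun 1-79 at Ser73 with 10 µM ATP; % is set by controls: 0 for no effect and ±100 for the full control effect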)
How it was run: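 Room-temperature AlphaScreen kinase assay; pre-activated HepG2 lysate as JNK3 source, biotin-GST-cJun(1-79) substrate, 10 uM ATP, compound 15 min preincubation.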

[10] = target: 3',5'-cyclic-AMP phosphodiesterase 4B (Homo sapiens) (UniProt Q07343); assay: qHTS Assay for Inhibitors of PDE-IV (AID 607; active = well fitted activation curve with a large enough effect in the main read-out, with a control signal flat, not every such curve was filed as active; note: % of control where 0% means no effect)
Sequence of 3',5'-cyclic-AMP phosphodiesterase 4B (Homo sapiens) (Q07343 whole entry, looked up): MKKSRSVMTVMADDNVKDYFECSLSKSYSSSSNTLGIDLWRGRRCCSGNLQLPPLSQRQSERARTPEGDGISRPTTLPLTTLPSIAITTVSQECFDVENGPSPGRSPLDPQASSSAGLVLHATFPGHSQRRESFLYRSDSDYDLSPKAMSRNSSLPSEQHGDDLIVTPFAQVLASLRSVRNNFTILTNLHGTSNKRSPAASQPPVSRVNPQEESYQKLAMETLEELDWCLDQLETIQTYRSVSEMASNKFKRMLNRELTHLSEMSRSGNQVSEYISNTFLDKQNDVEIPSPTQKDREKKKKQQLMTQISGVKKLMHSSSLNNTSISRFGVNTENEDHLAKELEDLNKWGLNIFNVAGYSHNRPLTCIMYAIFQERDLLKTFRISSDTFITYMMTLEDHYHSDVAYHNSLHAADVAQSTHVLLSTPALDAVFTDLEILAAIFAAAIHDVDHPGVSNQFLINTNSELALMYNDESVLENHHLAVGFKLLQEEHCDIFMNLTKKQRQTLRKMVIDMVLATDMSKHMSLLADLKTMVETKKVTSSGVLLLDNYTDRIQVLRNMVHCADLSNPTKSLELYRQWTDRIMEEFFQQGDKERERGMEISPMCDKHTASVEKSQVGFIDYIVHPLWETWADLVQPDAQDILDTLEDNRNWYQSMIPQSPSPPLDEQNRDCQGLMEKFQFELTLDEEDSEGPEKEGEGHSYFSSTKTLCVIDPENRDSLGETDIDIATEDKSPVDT
How it was run: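 ACTOne HEK293 cells carry a modified cAMP-gated CNG channel and express endogenous PDE4; plated 1000 cells/well, compounds up to 22.9 uM final. Membrane-potential dye fluorescence (ex 535/em 590) was read; parental cells received 10 uM forskolin + 100 uM RO 20-1724.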

[11] = target: Ubiquitin carboxyl-terminal hydrolase 1 (Homo sapiens) (UniProt O94782); assay: Inhibitors of USP1/UAF1: Pilot qHTS (AID 504865);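 note: rhodamine fluorescence freed from ubiquitin-rhodamine substrate followed over time; top concentration of the series differs between compounds; % is set by controls: 0 for no effect and ±100 for the full control effect; nearly all actives have a fitted effect of over 35% in size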
How it was run: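 Kinetic fluorescence assay: 1nM USP1/UAF1, 15 min compound preincubation, then 150nM Ub-Rho; 480/540 nm.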

[12] = target: DNA dC->dU-editing enzyme APOBEC-3G (Homo sapiens) (UniProt Q9HC16); assay: qHTS for inhibitors of Vif-A3G interactions: Validation (AID 588379); note: 0% is about no effect
Sequence of DNA dC->dU-editing enzyme APOBEC-3G (Homo sapiens) (Q9HC16 whole entry, looked up): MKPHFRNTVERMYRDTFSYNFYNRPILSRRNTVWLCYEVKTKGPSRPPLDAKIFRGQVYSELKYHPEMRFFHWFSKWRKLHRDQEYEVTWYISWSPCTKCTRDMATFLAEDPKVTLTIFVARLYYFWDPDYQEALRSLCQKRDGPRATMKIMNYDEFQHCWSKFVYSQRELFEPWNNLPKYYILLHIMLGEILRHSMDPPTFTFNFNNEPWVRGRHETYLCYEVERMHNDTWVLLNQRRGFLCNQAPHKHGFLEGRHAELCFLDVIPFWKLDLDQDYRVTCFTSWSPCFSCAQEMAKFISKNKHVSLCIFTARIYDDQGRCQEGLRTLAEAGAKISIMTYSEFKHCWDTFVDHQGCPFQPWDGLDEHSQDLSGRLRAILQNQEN
How it was run: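 HeLa cells stably expressing Vif and A3G-eYFP, 700 cells/well, incubated overnight at 37 deg C, then exposed to compound overnight at 37 deg C. Inhibition of Vif-mediated degradation read as increased yellow fluorescence (Ex 488/Em 500-530) by laser-scanning cytometry.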

[13] = Primary qHTS for small molecule stabilizers of the endoplasmic reticulum resident proteome: Secreted ER Calcium Modulated Protein (SERCaMP) assay (AID 1508630); note: % is set by controls: 0 for no effect and ±100 for the full control effect
How it was run: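 GLuc-SERCaMP-expressing SH-SY5Y cells, pretreated 16 h with compound, are challenged with thapsigargin to empty ER calcium stores; after 4 h, coelenterazine is added directly to the medium and luminescence is imaged.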

[14] = Confirmatory qHTS for small molecule stabilizers of the endoplasmic reticulum resident proteome: Secreted ER Calcium Modulated Protein (SERCaMP) assay (AID 1508628);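 note: SH-SY5Y cells given compound 16 h then thapsigargin 100 nM for 4 h; % is set by controls: 0 for no effect and ±100 for the full control effect; nearly all actives have a fitted effect of over 40% in size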
How it was run: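 We seeded SH-SY5Y-GLuc-SERCaMP cells, added compounds (three concentrations in the primary run, eleven up to 76.6 uM in confirmation), incubated 16 h, depleted ER calcium with thapsigargin, and read luciferase 4 h later.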

[15] = NFAT Signaling Pathway (AID 444; active = well fitted curve in either direction with a large enough effect, not every such curve was filed as active;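 note: carbachol stimulus at about its EC50 of 1 µM final; % is set by controls: 0 for no effect and ±100 for the full control effect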); conditions: Jurkat NFAT-bla M1, carbachol, beta-lactamase ratio, 5 h; at 38 µM (top of the series)
How it was run: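 Read-out: CCF4 FRET ratio (460 nm/530 nm) after 1 h RT dye loading, used for %activity and AC50 from titration series. Cells: Jurkat NFAT-β-lactamase/M1 line, treated with compound plus 1 uM carbachol for 5 h, 37 °C.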

[16] = Stat Signaling Pathway (AID 446; active = well fitted curve in either direction with a large enough effect, not every such curve was filed as active;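 note: ME-180 cervical cancer cells given 40 pM IL-6 alongside compound; SIE-controlled beta-lactamase reporter measured as 460/530 nm FRET emission ratio; % is set by controls: 0 for no effect and ±100 for the full control effect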); conditions: ME-180 SIE beta-lactamase reporter, IL-6 stimulated, 5 h; at 38 µM (top of the series)
How it was run: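 ME-180 SIE-bla cells; overnight plating; cpd + IL-6 40 pM, 5 h, 37 C; LiveBLAzer 2.5 h RT; 460/530 nm emission ratio. Normalized to 300 pM IL-6 and 125 nM JAK inhibitor controls.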

[17] = target: Guanine nucleotide-binding protein G(i) subunit alpha-1 (Homo sapiens) (UniProt P63096); assay: qHTS Assay for Inhibitors of RGS12 GoLoco Motif Activity (Green Fluorophore) (AID 879);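 note: 0% = labeled peptide with Gαi1 and full inhibition = labeled peptide alone without protein; negative values mean loss of peptide binding seen as reduced polarization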
How it was run: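 Fluorescence polarization assay: 50 nM Gαi1 with 10 nM FITC-labeled RGS12 GoLoco peptide in 10 mM Tris pH 7.5, 150 mM NaCl, 0.1 mM GDP, 0.05% NP40, 10 min at room temperature with compound.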

[18] = target: Cytochrome P450 2C9 (Homo sapiens) (UniProt P11712); assay: qHTS Assay for Inhibitors and Substrates of Cytochrome P450 2C9 (AID 883); note: % is set by controls: 0 for no effect and ±100 for the full control effect; nearly all actives have a fitted effect of over 60% in size
Sequence of Cytochrome P450 2C9 (Homo sapiens) (P11712 whole entry, looked up): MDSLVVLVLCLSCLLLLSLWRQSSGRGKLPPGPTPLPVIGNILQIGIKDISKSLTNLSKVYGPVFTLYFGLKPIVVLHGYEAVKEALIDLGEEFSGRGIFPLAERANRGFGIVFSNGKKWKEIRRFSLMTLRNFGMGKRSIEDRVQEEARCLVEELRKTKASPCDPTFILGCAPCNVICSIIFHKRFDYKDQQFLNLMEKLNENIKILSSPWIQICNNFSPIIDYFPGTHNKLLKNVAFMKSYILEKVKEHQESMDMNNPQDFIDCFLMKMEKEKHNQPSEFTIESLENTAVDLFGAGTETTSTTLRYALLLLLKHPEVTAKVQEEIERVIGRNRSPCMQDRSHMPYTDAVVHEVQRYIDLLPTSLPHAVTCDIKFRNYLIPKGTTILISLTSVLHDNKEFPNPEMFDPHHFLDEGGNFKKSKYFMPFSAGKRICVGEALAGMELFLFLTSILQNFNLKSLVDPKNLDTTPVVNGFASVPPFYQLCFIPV
How it was run: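 Turnover of Luciferin-H (100uM, KM) by 10nM human CYP2C9 was measured over 60 min at 37C with NADPH regeneration; inhibitors and some substrates reduce luminescence. Data normalized to sulphaphenazole 57uM.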

[19] = target: Cytochrome P450 2C19 (Homo sapiens) (UniProt P33261); assay: qHTS Assay for Inhibitors and Substrates of Cytochrome P450 2C19 (AID 899); note: % is set by controls: 0 for no effect and ±100 for the full control effect; nearly all actives have a fitted effect of over 60% in size
Sequence of Cytochrome P450 2C19 (Homo sapiens) (P33261 whole entry, looked up): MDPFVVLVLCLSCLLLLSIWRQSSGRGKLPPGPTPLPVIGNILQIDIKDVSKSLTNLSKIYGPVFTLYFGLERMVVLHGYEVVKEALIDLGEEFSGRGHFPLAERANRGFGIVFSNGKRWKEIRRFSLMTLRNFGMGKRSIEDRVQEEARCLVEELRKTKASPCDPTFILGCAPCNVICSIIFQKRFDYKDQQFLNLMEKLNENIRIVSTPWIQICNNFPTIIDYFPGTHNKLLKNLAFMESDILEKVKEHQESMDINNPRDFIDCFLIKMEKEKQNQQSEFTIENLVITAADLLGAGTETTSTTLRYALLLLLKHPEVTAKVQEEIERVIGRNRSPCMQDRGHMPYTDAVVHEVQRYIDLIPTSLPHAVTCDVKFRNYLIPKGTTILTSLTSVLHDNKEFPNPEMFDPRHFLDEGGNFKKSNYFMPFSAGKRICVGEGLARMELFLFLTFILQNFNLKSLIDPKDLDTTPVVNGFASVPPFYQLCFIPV
How it was run: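 Reactions contain 5nM enzyme, 10uM Luciferin-H EGE (KM) and 50mM KPO4; compound preincubates 10 min at 37C, NADPH regeneration starts turnover for 60 min. Luminescence after detection reagent gives activity.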

[20] = qHTS Assay for Identification of Small Molecule Agonists for Thrombopoietin (TPO) Signaling Pathway (AID 917); note: % is set by controls: 0 for no effect and ±100 for the full control effect
How it was run: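 We measured Glycoprotein IIb promoter–luciferase output in IL-3-starved Ba/F3 murine cells expressing the human TPO receptor after 24 hrs at 37 C with compounds and 26 pM TPO.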

[21] = target: Muscarinic acetylcholine receptor M1 (Rattus norvegicus) (UniProt P08482); assay: qHTS Assay for Antagonists of Acetylcholine Muscarinic M1 Receptor: Measurement of IP-One Response (AID 944); note: nearly all actives have a fitted effect of over 75% in size
How it was run: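 Steps: plate transfected CHO-M1 cells overnight; add test compound, 10 min; add carbachol (200 nM, EC80) in stimulation buffer with LiCl; incubate 30 min; add labelled IP1 tracer and anti-IP1 antibody in lysis buffer; read HTRF after 10 min.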

[22] = target: Pyruvate kinase (Leishmania mexicana) (UniProt Q27686); assay: qHTS Validation Assay for Inhibitors of Leishmania Mexicana Pyruvate Kinase (AID 945);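 note: 0% = DMSO only neutral control wells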
How it was run: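 Substrate mix (0.5 mM PEP, 0.1 mM ADP, 7 mM MgCl2, 50 mM KCl, pH 7.2 imidazole) received compound by pin tool, then 0.2 nM LmPYK E451W. After 1 h at room temperature, PKLight was added and luminescence measured.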

[23] = target: Pyruvate kinase PKM (Homo sapiens) (UniProt P14618); assay: qHTS Assay for Activators of Human Muscle Pyruvate Kinase (AID 954; active = well fitted curve in the direction sought with a large enough effect, not every such curve was filed as active;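 note: 0% = uninhibited enzyme and -100% = no enzyme or full thiadiazolimine inhibition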)
How it was run: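 Luminescence from a luciferase ATP-detection/stop reagent reported PKM2 activity. Reactions contained 0.1 nM purified human enzyme, 0.5 mM PEP, 0.1 mM ADP and 7 mM MgCl2 at pH 7.2, run 1 h at RT.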

[24] = target: Alpha-galactosidase A (Homo sapiens) (UniProt P06280); assay: Counterscreen for Glucocerebrosidase Inhibitors: qHTS Assay for Human alpha-Galactosidase at pH 4.5 (AID 992); note: 0% is about no effect
How it was run: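 Enzyme at 2 nM final was combined with compound (0.7 nM to 77 uM) and 80 uM 4-methylumbelliferyl alpha-D-galactopyranoside in 50 mM citric acid, 0.005% Tween-20, pH 4.5. After 20 min at room temperature, fluorescence was read (Ex 365/Em 440 nm); AC50 came from Hill fits.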

[25] = target: alpha-glucosidase (Oryza sativa, rice) (UniProt Q653V4); assay: Counterscreen for Glucocerebrosidase Inhibitors: qHTS Assay for Rice alpha-Glucosidase at pH 5.0 (AID 997);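 note: 0% = full activity with enzyme and -100% = basal without enzyme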
How it was run: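 Rice alpha-glucosidase (4 nM final) with 400 uM 4-methylumbelliferyl-alpha-D-glucopyranoside in citrate buffer pH 5.0, 20 min at room temperature, stopped at pH 10; fluorescence 365/440 nm, compounds 0.7 nM–77 uM, AC50 from Hill fits.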

CCOC(=O)c1ccc(NC(=O)CSc2nc(-c3ccc(OC)cc3)cc(C(F)(F)F)c2C#N)cc1
inactive: Potency [1] | outcome [2] | outcome [3] | Potency [4] | outcome [5]

N[C@H](Cn1ccc(=O)n(Cc2ccccc2C(=O)O)c1=O)C(=O)O
inactive: Potency [6] | Potency [7] > 46 µM | Potency [8] > 46 µM | Potency [9] | Potency [10] | Potency [11] | Potency [12] | Potency [13]

CCN(CC)CCCCN1c2ccccc2Oc2ccc(Cl)cc21
inactive: Potency [14]

COc1cc2nc(N3CCN(C(=O)[C@H]4CCCO4)CC3)nc(N)c2cc1OC
inactive: activity change, negative = inhibition [15] -4.26% | activity, negative = inhibition [16] 7.77% | Potency [7] > 46 µM | Potency [8] > 46 µM | Potency [10] | outcome [17] | Potency [18] | Potency [19] | Potency [20] | Potency [21] | Potency [22] | outcome [23] | outcome [24] | outcome [25] | Potency [12]

CC(C)C[C@H](NC(=O)[C@H](Cc1ccccc1)NC(=O)CNC(=O)CNC(=O)[C@@H](N)Cc1ccc(O)cc1)C(=O)N[C@@H](CCCN=C(N)N)C(=O)N[C@@H](CCCN=C(N)N)C(=O)N[C@@H](CCC(N)=O)C(=O)N[C@@H](Cc1ccccc1)C(=O)N[C@@H](CCCCN)C(=O)N[C@H](C(=O)N[C@H](C(=O)N[C@H](C(=O)O)[C@@H](C)O)C(C)C)C(C)C
inactive: activity change, negative = inhibition [13] -2% [at 3.88 µM]
